Consider 10 compounds from ChEMBL document CHEMBL3988442, “University of Dundee, Small-Polar-MMV Screening Library” (2021).

For some assays here: Potency and affinity values are given separately.

What all share (design): scale not given: direction of the effect not stated beside the values
Assay [1] addresses Protein translocase subunit SecA (Escherichia coli (strain K12)) (UniProt P10408). Description: Assay to Identify E. coli SecA ATPase Inhibitors. It counts as functional. The settings on record: 30 µM.
The target in assay [2] is T1, Ubiquitin-activating enzyme e1, putative (Leishmania donovani (strain BPK282A1)) (UniProt E9BSI1).
T1 sequence (whole entry): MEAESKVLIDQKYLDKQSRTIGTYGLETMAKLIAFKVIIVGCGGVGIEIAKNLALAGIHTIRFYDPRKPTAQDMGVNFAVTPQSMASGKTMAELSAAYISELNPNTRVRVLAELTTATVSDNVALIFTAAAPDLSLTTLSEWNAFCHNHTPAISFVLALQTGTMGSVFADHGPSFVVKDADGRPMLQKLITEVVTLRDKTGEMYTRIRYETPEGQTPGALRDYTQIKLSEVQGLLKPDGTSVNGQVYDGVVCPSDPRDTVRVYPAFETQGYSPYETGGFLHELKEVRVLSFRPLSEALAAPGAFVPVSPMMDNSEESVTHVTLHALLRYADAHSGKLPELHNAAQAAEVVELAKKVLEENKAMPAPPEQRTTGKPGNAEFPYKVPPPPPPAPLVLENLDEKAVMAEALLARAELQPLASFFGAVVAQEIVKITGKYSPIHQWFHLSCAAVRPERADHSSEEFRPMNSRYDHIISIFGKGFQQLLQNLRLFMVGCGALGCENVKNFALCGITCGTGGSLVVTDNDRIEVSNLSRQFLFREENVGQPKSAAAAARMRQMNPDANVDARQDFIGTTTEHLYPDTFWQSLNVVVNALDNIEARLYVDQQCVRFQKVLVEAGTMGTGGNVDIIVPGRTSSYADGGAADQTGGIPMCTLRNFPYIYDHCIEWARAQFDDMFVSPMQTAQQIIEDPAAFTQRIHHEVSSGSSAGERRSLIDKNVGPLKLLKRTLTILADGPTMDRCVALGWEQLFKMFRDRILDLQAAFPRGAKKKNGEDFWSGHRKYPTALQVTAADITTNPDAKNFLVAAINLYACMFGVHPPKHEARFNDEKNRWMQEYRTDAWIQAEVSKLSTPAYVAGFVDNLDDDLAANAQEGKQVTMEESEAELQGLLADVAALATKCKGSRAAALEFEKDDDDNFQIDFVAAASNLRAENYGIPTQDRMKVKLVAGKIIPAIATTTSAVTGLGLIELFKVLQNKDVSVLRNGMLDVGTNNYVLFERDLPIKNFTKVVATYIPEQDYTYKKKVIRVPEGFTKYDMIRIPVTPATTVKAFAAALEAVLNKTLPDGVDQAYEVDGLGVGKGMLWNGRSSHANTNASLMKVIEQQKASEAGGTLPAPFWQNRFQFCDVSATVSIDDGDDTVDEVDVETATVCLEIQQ
The experiment in a line: Leishmania donovani Ubiquitin Activating Enzyme (LdE1). It counts as functional. The settings on record: 30 µM.

The target of assay [3] is AMP-activated protein kinase, AMPK (Homo sapiens) (UniProt P54646+O43741+P54619+Q9UGJ0+Q9Y478+Q13131+Q9UGI9). Description: AMP-dependent Kinase enzyme assay. An in vitro enzyme assay that detects ADP turnover that is directly proportional to AMPK activity. This uses naive AMPK that is activated during the assay with MK-8722. It counts as functional. The settings on record: 30 µM.

The target in assay [4] is Sialic acid-binding Ig-like lectin 9 (Homo sapiens) (UniProt Q9Y336). The experiment in a line: Hs-Siglec9 ALPHAscreen SOP 20170721. Conditions: 10 µM. (Alpha assays give light when donor and acceptor beads are brought close together.)
Sialic acid-binding Ig-like lectin 9 (Homo sapiens), sequence (Q9Y336 whole entry): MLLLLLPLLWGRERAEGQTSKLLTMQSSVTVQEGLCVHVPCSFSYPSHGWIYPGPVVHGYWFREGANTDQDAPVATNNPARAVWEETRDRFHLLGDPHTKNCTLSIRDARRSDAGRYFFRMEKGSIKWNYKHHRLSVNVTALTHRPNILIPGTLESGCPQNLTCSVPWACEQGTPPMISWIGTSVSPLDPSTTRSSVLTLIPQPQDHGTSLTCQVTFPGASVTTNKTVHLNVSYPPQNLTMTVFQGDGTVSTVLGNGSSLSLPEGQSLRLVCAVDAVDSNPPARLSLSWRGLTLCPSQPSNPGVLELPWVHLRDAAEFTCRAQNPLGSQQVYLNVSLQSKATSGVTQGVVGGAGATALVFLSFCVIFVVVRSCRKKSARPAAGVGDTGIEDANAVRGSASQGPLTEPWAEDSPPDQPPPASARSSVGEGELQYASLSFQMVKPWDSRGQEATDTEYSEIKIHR
Assay [5] concerns Trypanosoma cruzi. The experiment in a line: Trypanosoma cruzi phosphomannomutase and mannose-1-phosphate guanylyltransferase assay. The assay is classed as functional. The settings on record: 10 µM.
In assay [6] the target is T2, Arginase-2, mitochondrial (Homo sapiens) (UniProt P78540).
T2 sequence (whole entry): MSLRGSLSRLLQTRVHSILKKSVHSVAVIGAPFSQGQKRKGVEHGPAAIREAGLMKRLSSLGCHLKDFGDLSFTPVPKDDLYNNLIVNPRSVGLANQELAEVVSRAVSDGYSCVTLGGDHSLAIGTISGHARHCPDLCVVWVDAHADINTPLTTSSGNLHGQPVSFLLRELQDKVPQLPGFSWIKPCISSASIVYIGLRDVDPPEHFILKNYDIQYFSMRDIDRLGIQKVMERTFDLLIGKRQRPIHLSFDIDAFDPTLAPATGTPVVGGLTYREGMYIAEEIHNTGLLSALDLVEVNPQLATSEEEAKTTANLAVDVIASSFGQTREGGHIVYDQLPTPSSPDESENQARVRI
The experiment in a line: in vitro enzyme assay to detect the production of urea directly proportional to the activity of Arginase II. Also: in the data most compounds retested in dose-response had high values. The assay is classed as functional. The settings on record: 33.3 µM.

Assay [7] addresses T3, Proteasome subunit beta (Trypanosoma cruzi) (UniProt O96673).
T3 sequence (whole entry): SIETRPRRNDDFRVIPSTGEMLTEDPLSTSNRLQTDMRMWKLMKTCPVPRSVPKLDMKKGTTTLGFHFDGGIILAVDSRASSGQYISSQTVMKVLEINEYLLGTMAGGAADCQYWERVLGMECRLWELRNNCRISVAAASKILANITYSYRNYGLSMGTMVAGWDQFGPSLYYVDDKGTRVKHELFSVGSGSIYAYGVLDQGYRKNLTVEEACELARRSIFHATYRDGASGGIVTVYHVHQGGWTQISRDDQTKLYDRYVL
Description: Trypanosoma cruzi proteasome chymotrypsin-like activity (TcProtChymo) assay. Also: in the data most compounds retested in dose-response had high values. It counts as functional. The settings on record: 9.37 µM.

For assay [8], the species on record is Homo sapiens. Description: To identify inhibition of the IFN signalling (Jak-Stat) pathway via expression of an eGFP reporter gene under the control of an IFN-stimulated response element (ISRE) containing MxA promoter. The settings on record: 30 µM. The assay is classed as functional. (In general: In a reporter assay the amount or activity of a reporter protein is the signal.)

Assay [9] deals with T4, Tyrosyl-tRNA synthetase, putative (Trypanosoma cruzi (strain CL Brener)) (UniProt Q4DSP6).
T4 sequence (whole entry): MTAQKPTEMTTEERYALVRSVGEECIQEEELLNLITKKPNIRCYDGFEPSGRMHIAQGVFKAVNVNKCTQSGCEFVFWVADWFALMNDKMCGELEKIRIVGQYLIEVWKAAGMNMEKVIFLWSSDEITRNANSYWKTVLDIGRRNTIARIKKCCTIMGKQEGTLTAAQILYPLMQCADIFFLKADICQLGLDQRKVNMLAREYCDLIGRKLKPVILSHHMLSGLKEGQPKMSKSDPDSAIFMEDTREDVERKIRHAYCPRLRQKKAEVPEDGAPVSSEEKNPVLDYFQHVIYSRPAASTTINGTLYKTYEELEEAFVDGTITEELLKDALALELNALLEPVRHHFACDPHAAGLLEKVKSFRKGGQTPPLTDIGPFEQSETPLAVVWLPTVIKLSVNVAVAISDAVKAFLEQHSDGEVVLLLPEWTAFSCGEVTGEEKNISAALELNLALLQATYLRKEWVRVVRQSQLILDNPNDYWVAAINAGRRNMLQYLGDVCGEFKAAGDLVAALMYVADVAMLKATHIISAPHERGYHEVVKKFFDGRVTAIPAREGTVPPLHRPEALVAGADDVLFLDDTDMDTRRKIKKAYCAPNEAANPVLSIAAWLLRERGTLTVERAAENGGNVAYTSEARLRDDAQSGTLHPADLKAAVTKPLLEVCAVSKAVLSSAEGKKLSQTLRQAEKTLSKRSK
The experiment in a line: Trypanosoma cruzi tyrosyl tRNA synthetase (TcYRS) _High Tyrosine SOP. Also: in the data most compounds retested in dose-response had high values. The assay is classed as functional. The settings on record: 30 µM.

Assay [10] concerns the target T4, Tyrosyl-tRNA synthetase, putative (Trypanosoma cruzi (strain CL Brener)). Description: Trypanosoma cruzi tyrosyl tRNA synthetase (TcYRS) SOP. The assay is classed as functional. The settings on record: 30 µM.
The target in assay [11] is Chromo domain-containing protein 1 (Saccharomyces cerevisiae (strain ATCC 204508 / S288c) (Baker's yeast)) (UniProt P32657). The experiment in a line: ScCHD-1 Enzyme Inhibition Assay. Also: in the data most compounds retested in dose-response had high values. It counts as functional. Conditions: 30 µM.
Chromo domain-containing protein 1 (Saccharomyces cerevisiae (strain ATCC 204508 / S288c) (Baker's yeast)), sequence (P32657 whole entry, the tested form may be a part): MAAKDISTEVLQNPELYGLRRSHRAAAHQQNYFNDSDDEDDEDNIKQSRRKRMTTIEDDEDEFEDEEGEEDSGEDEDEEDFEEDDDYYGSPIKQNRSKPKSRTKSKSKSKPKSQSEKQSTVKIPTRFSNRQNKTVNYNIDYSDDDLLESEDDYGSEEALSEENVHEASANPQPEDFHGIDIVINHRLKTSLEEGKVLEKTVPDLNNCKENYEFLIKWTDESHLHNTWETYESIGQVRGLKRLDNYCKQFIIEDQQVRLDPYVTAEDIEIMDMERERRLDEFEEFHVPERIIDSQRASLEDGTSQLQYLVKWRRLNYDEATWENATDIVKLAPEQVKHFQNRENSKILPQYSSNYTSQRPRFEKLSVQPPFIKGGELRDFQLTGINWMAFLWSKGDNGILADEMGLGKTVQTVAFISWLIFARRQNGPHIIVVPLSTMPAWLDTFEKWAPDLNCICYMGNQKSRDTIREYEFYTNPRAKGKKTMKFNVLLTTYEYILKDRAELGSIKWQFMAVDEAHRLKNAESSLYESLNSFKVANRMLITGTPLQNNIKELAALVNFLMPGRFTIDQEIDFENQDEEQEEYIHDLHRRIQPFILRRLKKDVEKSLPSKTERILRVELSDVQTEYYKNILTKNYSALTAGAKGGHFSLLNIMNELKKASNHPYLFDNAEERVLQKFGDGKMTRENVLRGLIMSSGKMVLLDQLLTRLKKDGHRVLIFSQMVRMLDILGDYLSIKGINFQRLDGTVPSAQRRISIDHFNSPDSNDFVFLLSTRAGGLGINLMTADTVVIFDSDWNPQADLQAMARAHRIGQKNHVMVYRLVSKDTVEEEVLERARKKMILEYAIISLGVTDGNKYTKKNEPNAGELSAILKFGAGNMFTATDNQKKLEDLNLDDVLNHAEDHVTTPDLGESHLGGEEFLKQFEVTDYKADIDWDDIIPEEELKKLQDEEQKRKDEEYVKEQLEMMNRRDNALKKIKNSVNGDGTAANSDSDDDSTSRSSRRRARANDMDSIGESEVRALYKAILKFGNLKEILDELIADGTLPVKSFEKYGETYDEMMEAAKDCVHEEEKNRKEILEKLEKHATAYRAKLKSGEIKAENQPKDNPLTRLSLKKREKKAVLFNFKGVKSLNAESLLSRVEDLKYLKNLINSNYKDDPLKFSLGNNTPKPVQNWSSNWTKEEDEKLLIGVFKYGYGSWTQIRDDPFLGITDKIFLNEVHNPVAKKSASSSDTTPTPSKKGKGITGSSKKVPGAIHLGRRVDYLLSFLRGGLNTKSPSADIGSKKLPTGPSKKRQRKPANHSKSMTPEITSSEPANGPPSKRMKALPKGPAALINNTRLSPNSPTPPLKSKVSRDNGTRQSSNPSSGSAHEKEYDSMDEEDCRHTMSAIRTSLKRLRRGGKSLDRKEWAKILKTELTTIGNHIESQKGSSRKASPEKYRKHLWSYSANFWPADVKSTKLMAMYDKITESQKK

Protein translocase subunit SecA (Escherichia coli (strain K12)), sequence (P10408 whole entry): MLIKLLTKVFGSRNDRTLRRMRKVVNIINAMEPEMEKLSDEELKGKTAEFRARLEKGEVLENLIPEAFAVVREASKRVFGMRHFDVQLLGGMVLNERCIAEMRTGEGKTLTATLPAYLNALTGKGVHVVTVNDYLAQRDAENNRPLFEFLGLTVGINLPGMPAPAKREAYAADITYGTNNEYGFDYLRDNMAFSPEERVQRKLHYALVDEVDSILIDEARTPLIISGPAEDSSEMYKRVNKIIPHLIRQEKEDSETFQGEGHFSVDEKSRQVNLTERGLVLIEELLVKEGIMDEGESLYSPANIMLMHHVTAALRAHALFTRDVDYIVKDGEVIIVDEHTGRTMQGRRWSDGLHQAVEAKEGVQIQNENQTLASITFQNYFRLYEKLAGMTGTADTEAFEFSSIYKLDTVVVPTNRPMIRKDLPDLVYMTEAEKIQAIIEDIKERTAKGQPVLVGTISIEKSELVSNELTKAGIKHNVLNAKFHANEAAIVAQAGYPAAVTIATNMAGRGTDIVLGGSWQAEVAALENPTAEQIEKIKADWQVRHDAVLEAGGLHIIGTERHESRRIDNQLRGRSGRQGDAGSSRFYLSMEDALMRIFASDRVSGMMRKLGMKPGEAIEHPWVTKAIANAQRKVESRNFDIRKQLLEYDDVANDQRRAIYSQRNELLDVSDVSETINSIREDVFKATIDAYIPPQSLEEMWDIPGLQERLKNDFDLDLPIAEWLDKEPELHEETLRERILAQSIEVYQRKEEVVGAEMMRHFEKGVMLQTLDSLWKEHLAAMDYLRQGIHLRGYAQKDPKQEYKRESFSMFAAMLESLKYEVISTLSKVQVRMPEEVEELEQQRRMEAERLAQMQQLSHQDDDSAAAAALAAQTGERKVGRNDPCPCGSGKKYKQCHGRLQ

On to `Cc1nc(CN(C)C2CCN(Cc3nc4ccccc4s3)C2)no1` (stereo not given), for which the Percent Effect in assay [1] is -6.59%; in assay [2], 5.26%; in assay [3], -8.48%; in assay [4], 14.1%; in [5], 4.95%; in assay [6], 1.8%. Further, the Percent Effect in [7] was 3.81%; in assay [8], -14.2%; in [9] it was 10.3%; in [10], 25.9%; in assay [11], -8.21%.
As to `COCC(=O)N1CC[C@@H]2CN(Cc3cccc(Cl)c3)S(=O)(=O)[C@@H]2CC1`, the Percent Effect in assay [1] is -3.3%; in assay [2], 10.7%; in [3], -2.58%; in assay [4], -5.34%; in [5] it was -6.18%; in assay [6] it was -55%. The Percent Effect is 9.74% in [7]; 5.42% in assay [8]; -3.12% in assay [9]; 12.5% in assay [10]; -5.91% in assay [11].
For `Cn1nnc2c1CCN(CC1CC1)C2COCc1ccccc1` (stereo not given), the Percent Effect in assay [1] was -1.15%; in [2], 16%; in assay [3] it was -5.25%; in assay [4] it was -5.75%; in [5] it was 2.36%; in assay [6] it was 5.36%. Moreover, the Percent Effect was 3.44% in [7]; -2.55% in assay [8]; 9.57% in [9]; 14.1% in assay [10]; -4.41% in [11].
Turning to `Cc1cccc(CN2CC3(CCNCC3)OCC2=O)n1`, the Percent Effect was -6.42% in assay [1]; 2.7% in assay [2]; 2.52% in assay [3]; -3.05% in [4]; 1.37% in [5]; -0.833% in assay [6]. Besides, the Percent Effect in assay [7] is 2.11%; in assay [8], 2.26%; in assay [9], 4.95%; in assay [10], 11%; in assay [11], -6.46%.
Take `O=C(NCC(F)F)N1CCC(n2ccc(C(F)(F)F)n2)CC1`: the Percent Effect was -2.09% in assay [1]; 5.48% in assay [2]; -1.59% in [3]; 3.79% in assay [4]; 5.09% in assay [5]; 8.64% in assay [6]. The Percent Effect in assay [7] is 10.3%; in assay [8] it was 0.988%; in assay [9] it was 2.15%; in assay [10] it was 7.5%; in [11], -4.48%.
For the compound `CCCS(=O)(=O)N1CCOCC2(CCN(c3ccccn3)C2)C1` (stereo not given), the Percent Effect was -1.74% in assay [1]; 1.33% in assay [2]; -1.28% in assay [3]; 4.69% in assay [4]; -6.88% in assay [5]; 1.58% in [6]. The Percent Effect in [7] was 3.88%; in assay [8] it was 3.94%; in [9], -3.17%; in assay [10], 5.13%; in assay [11] it was -4.27%.
Take `N#Cc1ccc(OCCCN2CCc3cncnc3C2)cc1`: the Percent Effect in assay [1] was -5.04%; in assay [2], 5.06%; in assay [3], -14.8%; in assay [4] it was 5.6%; in [5] it was -3.68%; in assay [6] it was -3.04%. The Percent Effect is -6.14% in [7]; 18.3% in assay [8]; -0.493% in [9]; 11.4% in [10]; -4.55% in assay [11].
Take `CC(C)c1nnc2n1CCN(C(=O)CN1CCc3sccc3C1)C2`: the Percent Effect in assay [1] was -3.25%; in assay [2], 5.26%; in assay [3], -8.35%; in assay [4] it was -4%; in assay [5], 7.71%; in [6], 4.6%. Besides, the Percent Effect is -2.34% in assay [7]; 0.728% in [8]; 3.43% in assay [9]; 7.32% in [10]; -5.85% in assay [11].
Consider `N#Cc1ccc(CNCC(C(=O)N2CCOCC2)c2ccccc2)cc1` (stereo not given), for which the Percent Effect in assay [1] is -2.65%; in assay [2], 10.4%; in assay [3] it was -4.88%; in assay [4] it was 7.63%; in [5], 2.06%; in assay [6] it was -75.9%. For the same compound, the Percent Effect in assay [7] was 4.16%; in assay [8] it was -2.22%; in assay [9], 4.3%; in [10], 13.6%; in assay [11] it was -3.12%.
Regarding `COC(=O)CNC(=O)CSCc1nc(O)c2cc(C(C)C)sc2n1`, the Percent Effect is 0.0478% in assay [1]; -6.67% in assay [2]; 10.7% in assay [3]; 2.72% in assay [4]; -2.95% in assay [5]; -9.68% in assay [6]. Moreover, the Percent Effect in [7] was 7.58%; in [8], -3.98%; in assay [9], -3.17%; in assay [10], 5.13%; in [11], -1.35%.
